AmpC inh no detg: qHTS Inhibitors of AmpC Beta-Lactamase (assay without detergent); P00811; AmpC nitrocefin hydrolysis, absorbance 480 nm, 0.0001% Triton; Potency, µM (doses to about 57.1 µM), for inactives: at the highest dose activity change, negative = inhibition, actives largely listed as inhibitors; hit rate 0.52% among 330,000; AID 485341, 2010;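 also: plate controls were no compound for no effect and no enzyme for full effect; nearly all actives have a fitted effect of over 20% in size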
Target sequence (P00811 whole entry, looked up): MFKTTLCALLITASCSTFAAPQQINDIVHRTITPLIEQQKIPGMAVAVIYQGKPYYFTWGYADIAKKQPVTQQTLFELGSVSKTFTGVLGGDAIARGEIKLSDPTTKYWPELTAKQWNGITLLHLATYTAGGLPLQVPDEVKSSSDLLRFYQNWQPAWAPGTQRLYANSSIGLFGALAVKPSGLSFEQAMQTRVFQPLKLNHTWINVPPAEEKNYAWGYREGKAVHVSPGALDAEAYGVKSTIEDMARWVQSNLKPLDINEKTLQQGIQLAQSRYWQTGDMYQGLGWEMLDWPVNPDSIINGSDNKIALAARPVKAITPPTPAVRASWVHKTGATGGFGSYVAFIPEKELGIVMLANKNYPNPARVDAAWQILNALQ
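20 mM phosphate pH 7.0 + 0.01% (detergent screen) or 0.0001% Triton X-100; 5.3 nM AmpC reagent; cpd preinc 15 min RT; nitrocefin (800 uM stock) to start; A480 q20 s × 4 min; Activity was normalised to no-enzyme and no-compound control wells.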
FMDV antiviral: High Throughput Screening for Foot and Mouth Disease Virus Antivirals | FMDV antiviral cell-based qHTS | Potency, µM (doses to about 57.9 µM), for the others: top-dose activity change, negative = inhibition, actives largely listed as inhibitors | hit rate 1.2% among 410,000 | AID 1159524, 2015; calls by dose curve; tested in HEK293T cells; also: read-out not given here; nearly all actives have a fitted effect of over 45% in size
AmpC inh detg: qHTS Inhibitors of AmpC Beta-Lactamase (assay with detergent); AID 485294, 2010; P00811; Potency, µM (doses to about 114 µM), for inactives: at the top dose activity change, negative = inhibition, usual class: inhibitors; AmpC hydrolysis of nitrocefin, absorbance 480 nm, 0.01% Triton; hit rate 0.041% among 370,000;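 also: 0% = no-compound wells and -100% = no-enzyme wells; nearly all actives have a fitted effect of over 25% in size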
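AmpC (5.3 nM in the dispensed reagent) in 20 mM phosphate pH 7.0 with 0.01% (detergent screen) or 0.0001% Triton X-100 was preincubated with compounds for 15 min at room temperature. Nitrocefin was then added from an 800 uM solution, and hydrolysis was followed at 480 nm.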
AMA1-RON2 inh: qHTS for Inhibitors of AMA1-RON; Towards Development of Antimalarial Drug Lead: Primary Screen; AlphaScreen AMA1-biotinylated RON2 peptide binding; Potency, µM (highest dose often 58.2 µM), inactives show top-dose activity change, negative = inhibition, actives largely listed as inhibitors; hit rate 0.2% among 360,000; AID 720542, 2013;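 also: 0% = vehicle wells and -100% = peptide control; nearly all actives have a fitted effect of over 45% in size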
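AMA1 (3D7) with his tag at 25 nM final met compounds first, then biotinylated RON2 peptide at 25 nM; detection used donor plus acceptor beads, 10 µg/mL apiece, read by AlphaScreen after 30 min at room temperature.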
Sm TGR block: qHTS Assay for the Inhibitors of Schistosoma Mansoni Peroxiredoxins; Schistosoma mansoni thioredoxin glutathione reductase (TGR), Q962Y6; purified TGR, DTNB reduction, TNB absorbance 405 nm; Potency, µM (highest dose often 114 µM), without a hit: at the top dose activity change, negative = inhibition, most hits filed as inhibitors; hit rate 3% among 360,000; AID 485364, 2010; also: nearly all actives have a fitted effect of over 60% in size
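Kinetic colorimetric format: TGR-catalysed, NADPH-driven DTNB reduction monitored via TNB absorbance. Enzyme dispensed at 20 nM; compound exposure 15 min at room temperature before reaction start.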
* marks the source's active call; other numbers are inactive results. Most compounds without a hit are left out; they make up all but 4.1% or so of the library. Unless noted, calls follow the shape of the dose curve; as a rule, active = well fitted curve in the direction sought with a large enough effect; inconclusive = small, poorly fitted or top-dose-only effect, or another doubt; inactive = no such curve, though single readings can be large; an effect the other way counts as inactive or inconclusive. Unless noted, % is scaled to controls: 0 for no effect and ±100 for the full control effect; potency is read from the fitted curve at half-maximal effect.

Screening O=C(C1CC1)N(CCc1ccccc1)Cc1nc2ccccc2c(=O)[nH]1 returned AmpC inh no detg -27%, FMDV antiviral 28µM*, AmpC inh detg -7%, AMA1-RON2 inh -1% and Sm TGR block -23%.
`CCOc1ccc(Cl)cc1CNCCCSc1nnnn1C` gave FMDV antiviral -5%, AmpC inh detg 21% and Sm TGR block 1%.
Screening CC(C)(C)c1cc(/C=C2\NC(=O)NC2=O)cc(C(C)(C)C)c1O returned AmpC inh no detg -21%, FMDV antiviral -9%, AmpC inh detg inconclusive, AMA1-RON2 inh -1% and Sm TGR block 1.1µM*.
Screening Cc1ccc(/C=C/C(=O)OCn2nnc3ccccc3c2=O)o1 returned AmpC inh no detg -8%, FMDV antiviral -10%, AmpC inh detg 9%, AMA1-RON2 inh -6% and Sm TGR block 0%.
C[C@@](N)(Cc1ccc(O)c(O)c1)C(=O)O was read as FMDV antiviral -7%.
For CC(C)CSc1oc(-c2ccco2)nc1S(=O)(=O)c1ccccc1 the results were AmpC inh no detg -30%, FMDV antiviral 18%, AmpC inh detg 9%, AMA1-RON2 inh 1% and Sm TGR block 45µM*.
COc1ccc(C2C3=C(CCCC3=O)Nc3ccc4ncccc4c32)cc1OC (stereo not given) was read as AmpC inh no detg 17%, FMDV antiviral 43%, AmpC inh detg -4%, AMA1-RON2 inh 28% and Sm TGR block 20µM*.
Cn1c(N)c(C(=O)COC(=O)c2cc(-c3ccco3)nc3ccccc23)c(=O)n(C)c1=O was read as AmpC inh no detg -17%, FMDV antiviral -5%, AmpC inh detg inconclusive, AMA1-RON2 inh inconclusive and Sm TGR block 8.9µM*.
`CCOC(=O)CSc1snnc1C` gave FMDV antiviral -10% and AMA1-RON2 inh 2%.
Screening Cc1c(C(=O)OCC2CCCO2)[nH]c2c1C(=O)CC(c1ccc(N(C)C)cc1)C2 (stereo not given) returned AmpC inh no detg -3%, FMDV antiviral 20µM*, AmpC inh detg -11%, AMA1-RON2 inh inconclusive and Sm TGR block -12%.
For COc1cc(OC)cc(N2C(=O)CC(N3CCC(C(=O)N4CCCCC4)CC3)C2=O)c1 (stereo not given) the results were AmpC inh no detg 104%, FMDV antiviral -4%, AmpC inh detg 0%, AMA1-RON2 inh -21% and Sm TGR block inconclusive.
Cc1cc(-c2ccnc(-n3ncc(C(=O)N(C)CC(O)c4ccccc4)c3C)n2)c(C)s1 (stereo not given) was read as FMDV antiviral 36%.
Screening Cc1ncc2c(c1CNC(=O)c1cncs1)CCN(C(=O)c1cc(F)c(F)cc1F)C2 returned FMDV antiviral -4%.
Screening c1cc(NC2CC2)nc(-c2ccoc2)n1 returned FMDV antiviral 26%.
CCOC(=O)[C@]12CCCC=C1N(Cc1ccc(Cl)cc1Cl)C(=O)[C@H](CC(=O)NCc1ccc(OC)c(OC)c1)C2 was read as FMDV antiviral inconclusive and AMA1-RON2 inh -21%.
Cc1ccc(S(=O)(=O)Cc2ccc(C(=O)N3CCN(Cc4ccccc4)CC3)o2)cc1 was read as AmpC inh no detg 40%, AmpC inh detg inconclusive and Sm TGR block 35µM*.
